{"source": "the supplement of paper PMC8728848", "binders": {"B1": {"name": "Langerin (Homo sapiens), Q9UJ71 (protein)", "chain": "STLNAQIPELKSDLEKASALNTKIRALQGSLENMSKLLKRQNDILQVVSQGWKYFKGNFYYFSLIPKTWYSAEQFCVSRNSHLTSVTSESEQEFLYKTAGGLIYWIGLTKAGMEGDWSWVDDTPFNKVQSARFWIPGEPNDAGNNEHCGNIKAPSLQAWNDAPCDITFLFICKRPYVPSEP"}}, "experiment_in_all_cases": "glycan array binding signal (z-score within array); higher = stronger binding", "settings_in_all_cases": "glycan notation: IUPAC condensed, linker removed; mutation: N288D, K313I", "key": {"[1]": {"target": "Fuc(a1-2)Gal(b1-3)GlcNAc(b1-3)[Fuc(a1-2)Gal(b1-3)GlcNAc(b1-6)]GalNAc", "method_in_brief": "(§1)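 The Consortium for Functional Glycomics database supplied 3228 glycan arrays, of which those lacking an available protein sequence were dropped. The binding signal, a within-array Z-score, was averaged across arrays of the same protein sequence and across linkers. Negative scores can be read as non-binding.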"}, "[2]": {"target": "Fuc(a1-2)Gal(b1-3)GlcNAc(b1-3)[Gal(b1-4)GlcNAc(b1-6)]Gal(b1-4)Glc", "method_in_brief": "as §1"}, "[3]": {"target": "Fuc(a1-2)Gal(b1-4)Fuc(a1-3)]GlcNAc(b1-2)Man(a1-3)[Fuc(a1-2)Gal(b1-4)[Fuc(a1-3)]GlcNAc(b1-2)Man(a1-6)]Man(b1-4)GlcNAc(b1-4)GlcNAc", "method_in_brief": "as §1"}, "[4]": {"target": "Fuc(a1-2)Gal(b1-4)GlcNAc(b1-2)Man(a1-3)[Fuc(a1-2)Gal(b1-4)GlcNAc(b1-2)Man(a1-6)]Man(b1-4)GlcNAc(b1-4)GlcNAc", "method_in_brief": "as §1"}, "[5]": {"target": "Fuc(a1-2)Gal6S(b1-3)GlcNAc", "method_in_brief": "as §1"}, "[6]": {"target": "Fuc(a1-2)[GalNAc(a1-3)]Gal(b1-3)GlcNAc(b1-6)GalNAc", "method_in_brief": "as §1"}, "[7]": {"target": "Fuc(a1-2)[GalNAc(a1-3)]Gal(b1-4)GlcNAc", "method_in_brief": "as §1"}, "[8]": {"target": "Fuc(a1-2)[GalNAc(a1-3)]Gal(b1-4)GlcNAc(b1-3)GalNAc", "method_in_brief": "as §1"}, "[9]": {"target": "Fuc(a1-2)[GalNAc(a1-3)]Gal(b1-4)[Fuc(a1-3)]GlcNAc(b1-3)GalNAc", "method_in_brief": "as §1"}, "[10]": {"target": "Fuc(a1-2)[GalNAc(a1-4)]Gal(b1-4)GlcNAc", "method_in_brief": "as §1"}, "[11]": {"target": "Fuc(a1-3)[Gal3S(b1-4)]GlcNAc", "method_in_brief": "as §1"}, "[12]": {"target": "Gal(a1-3)Gal(b1-3)GlcNAc(b1-6)GalNAc", "method_in_brief": "as §1"}, "[13]": {"target": "Gal(a1-3)Gal(b1-3)[Fuc(a1-4)]GlcNAc(b1-2)Man(a1-3)[Gal(a1-3)Gal(b1-3)[Fuc(a1-4)]GlcNAc(b1-2)Man(a1-6)]Man(b1-4)GlcNAc(b1-4)GlcNAc", "method_in_brief": "as §1"}, "[14]": {"target": "Gal(b1-3)GalNAc(a1-3)[Fuc(a1-2)]Gal(b1-4)Glc", "method_in_brief": "as §1"}, "[15]": {"target": "Gal(b1-3)GlcNAc(b1-3)Gal(b1-4)GlcNAc(b1-2)[Gal(b1-3)GlcNAc(b1-3)Gal(b1-4)GlcNAc(b1-6)]Man(a1-6)[Gal(b1-3)GlcNAc(b1-3)Gal(b1-4)GlcNAc(b1-2)Man(a1-3)]Man(b1-4)GlcNAc(b1-4)[Fuc(a1-6)]GlcNAc", "method_in_brief": "as §1"}, "[16]": {"target": "Gal(b1-3)GlcNAc(b1-3)Gal(b1-4)GlcNAc(b1-3)Gal(b1-4)GlcNAc(b1-2)[Gal(b1-3)GlcNAc(b1-3)Gal(b1-4)GlcNAc(b1-3)Gal(b1-4)GlcNAc(b1-6)]Man(a1-6)[Gal(b1-3)GlcNAc(b1-3)Gal(b1-4)GlcNAc(b1-3)Gal(b1-4)GlcNAc(b1-2)Man(a1-3)]Man(b1-4)GlcNAc(b1-4)[Fuc(a1-6)]GlcNAc", "method_in_brief": "as §1"}, "[17]": {"target": "Gal(b1-3)[Neu5Ac(a2-6)]GalNAc", "method_in_brief": "as §1"}, "[18]": {"target": "Gal(b1-4)GlcNAc(b1-2)Man(a1-3)[GlcNAc(b1-4)][Gal(b1-4)GlcNAc(b1-2)Man(a1-6)]Man(b1-4)GlcNAc(b1-4)GlcNAc", "method_in_brief": "as §1"}, "[19]": {"target": "Gal(b1-4)GlcNAc(b1-2)[Gal(b1-4)GlcNAc(b1-4)]Man(a1-3)[Gal(b1-4)GlcNAc(b1-2)[Gal(b1-4)GlcNAc(b1-6)]Man(a1-6)]Man(b1-4)GlcNAc(b1-4)GlcNAc", "method_in_brief": "as §1"}, "[20]": {"target": "Gal3S(b1-4)[Fuc(a1-3)]GlcNAc6S", "method_in_brief": "as §1"}, "Gal3S4S(b1-4)GlcNAc": {"target": "Gal3S4S(b1-4)GlcNAc", "method_in_brief": "as §1"}, "Gal3S6S(b1-4)GlcNAc": {"target": "Gal3S6S(b1-4)GlcNAc", "method_in_brief": "as §1"}, "GalNAc(b1-3)Gal": {"target": "GalNAc(b1-3)Gal", "method_in_brief": "as §1"}, "[21]": {"target": "GalNAc(b1-4)GlcNAc(b1-2)Man(a1-3)[GalNAc(b1-4)GlcNAc(b1-2)Man(a1-6)]Man(b1-4)GlcNAc(b1-4)GlcNAc", "method_in_brief": "as §1"}, "GalNAc(b1-6)GalNAc": {"target": "GalNAc(b1-6)GalNAc", "method_in_brief": "as §1"}, "[22]": {"target": "GalNAc3S(b1-4)[Fuc(a1-3)]GlcNAc", "method_in_brief": "as §1"}, "[23]": {"target": "GlcNAc(a1-4)Gal(b1-4)GlcNAc(b1-3)Gal(b1-4)Glc", "method_in_brief": "as §1"}, "[24]": {"target": "GlcNAc(a1-6)Gal(b1-4)GlcNAc", "method_in_brief": "as §1"}}, "note": "The entries come from a sample that favours the strongest signals as a whole."}
{"binder": "B1", "values": [{"measurement": "glycan array binding signal (z-score)", "setting": "[1]", "result": 0.215}, {"measurement": "glycan array binding signal (z-score)", "setting": "[2]", "result": -0.246}, {"measurement": "glycan array binding signal (z-score)", "setting": "[3]", "result": -0.237}, {"measurement": "glycan array binding signal (z-score)", "setting": "[4]", "result": -0.023}, {"measurement": "glycan array binding signal (z-score)", "setting": "[5]", "result": -0.321}, {"measurement": "glycan array binding signal (z-score)", "setting": "[6]", "result": 0.089}, {"measurement": "glycan array binding signal (z-score)", "setting": "[7]", "result": -0.27}, {"measurement": "glycan array binding signal (z-score)", "setting": "[8]", "result": -0.041}, {"measurement": "glycan array binding signal (z-score)", "setting": "[9]", "result": 1.92}, {"measurement": "glycan array binding signal (z-score)", "setting": "[10]", "result": -0.285}, {"measurement": "glycan array binding signal (z-score)", "setting": "[11]", "result": 0.041}, {"measurement": "glycan array binding signal (z-score)", "setting": "[12]", "result": 10.4}, {"measurement": "glycan array binding signal (z-score)", "setting": "[13]", "result": -0.042}, {"measurement": "glycan array binding signal (z-score)", "setting": "[14]", "result": -0.171}, {"measurement": "glycan array binding signal (z-score)", "setting": "[15]", "result": 5.7}, {"measurement": "glycan array binding signal (z-score)", "setting": "[16]", "result": 7.74}, {"measurement": "glycan array binding signal (z-score)", "setting": "[17]", "result": -0.085}, {"measurement": "glycan array binding signal (z-score)", "setting": "[18]", "result": -0.237}, {"measurement": "glycan array binding signal (z-score)", "setting": "[19]", "result": -0.351}, {"measurement": "glycan array binding signal (z-score)", "setting": "[20]", "result": -0.1}, {"measurement": "glycan array binding signal (z-score)", "setting": "Gal3S4S(b1-4)GlcNAc", "result": -0.333}, {"measurement": "glycan array binding signal (z-score)", "setting": "Gal3S6S(b1-4)GlcNAc", "result": -0.209}, {"measurement": "glycan array binding signal (z-score)", "setting": "GalNAc(b1-3)Gal", "result": -0.289}, {"measurement": "glycan array binding signal (z-score)", "setting": "[21]", "result": -0.176}, {"measurement": "glycan array binding signal (z-score)", "setting": "GalNAc(b1-6)GalNAc", "result": -0.255}, {"measurement": "glycan array binding signal (z-score)", "setting": "[22]", "result": 0.095}, {"measurement": "glycan array binding signal (z-score)", "setting": "[23]", "result": -0.192}, {"measurement": "glycan array binding signal (z-score)", "setting": "[24]", "result": -0.229}]}
